Data on 46 compounds can be found in PMC4336329 (PLoS ONE, 2015).

SMILES strings stand for the structures. Hit rate of the full screen: of about 310,000 compounds, about 14,000 (4.5%) showed an effect of 50% or more. Effects have a minus sign here. The full list was thinned out, with strong results kept by preference.
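Note: peak tail current of the secondary pulse compared with the same well before compound.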

Chain of human ether-à-go-go-related gene (hERG) potassium channel (Q12809 whole entry, looked up): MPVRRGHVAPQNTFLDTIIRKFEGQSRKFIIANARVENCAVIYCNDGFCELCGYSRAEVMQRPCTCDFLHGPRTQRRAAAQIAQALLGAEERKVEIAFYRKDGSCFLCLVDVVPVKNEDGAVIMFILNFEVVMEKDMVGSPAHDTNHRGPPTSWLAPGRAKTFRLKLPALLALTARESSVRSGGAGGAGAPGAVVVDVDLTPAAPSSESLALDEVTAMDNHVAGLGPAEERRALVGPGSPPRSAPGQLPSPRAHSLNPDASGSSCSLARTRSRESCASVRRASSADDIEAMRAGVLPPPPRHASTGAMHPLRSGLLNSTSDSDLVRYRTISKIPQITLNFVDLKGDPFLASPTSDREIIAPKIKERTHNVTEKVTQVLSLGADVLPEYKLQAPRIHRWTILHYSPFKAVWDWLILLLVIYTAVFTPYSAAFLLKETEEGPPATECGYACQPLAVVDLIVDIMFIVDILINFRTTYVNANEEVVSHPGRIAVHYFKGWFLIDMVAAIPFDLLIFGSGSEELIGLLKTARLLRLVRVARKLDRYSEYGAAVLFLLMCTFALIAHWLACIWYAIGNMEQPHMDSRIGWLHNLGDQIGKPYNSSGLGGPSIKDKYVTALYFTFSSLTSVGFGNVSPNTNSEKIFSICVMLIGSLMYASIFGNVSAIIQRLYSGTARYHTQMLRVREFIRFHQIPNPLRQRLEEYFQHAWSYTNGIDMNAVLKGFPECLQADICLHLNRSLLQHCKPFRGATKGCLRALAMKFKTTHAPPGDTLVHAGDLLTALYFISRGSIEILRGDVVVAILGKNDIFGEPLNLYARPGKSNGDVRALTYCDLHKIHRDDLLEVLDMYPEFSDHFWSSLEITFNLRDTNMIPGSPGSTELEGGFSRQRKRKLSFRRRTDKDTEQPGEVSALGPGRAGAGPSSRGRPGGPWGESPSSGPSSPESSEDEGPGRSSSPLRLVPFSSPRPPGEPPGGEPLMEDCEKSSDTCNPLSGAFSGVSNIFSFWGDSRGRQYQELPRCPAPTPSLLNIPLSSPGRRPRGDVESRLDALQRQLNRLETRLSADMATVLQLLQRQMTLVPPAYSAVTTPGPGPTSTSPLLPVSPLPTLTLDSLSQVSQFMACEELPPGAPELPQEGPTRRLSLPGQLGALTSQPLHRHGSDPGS

This assay has as its target human ether-à-go-go-related gene (hERG) potassium channel (human, UniProt Q12809). Description: primary screen, population patch clamp on CHO cells stably expressing hERG; higher = less effect of the substance.
For the compound `CCOCCCNC(=O)c1cn(CC)c2ccc(S(=O)(=O)N3CCCC3)cc2c1=O`, the “hERG current change (%, negative = inhibition) at 10uM” value is -6.08%.
`CCOCCCNC(=S)N(Cc1ccccc1)Cc1nc2ccccc2c(=O)[nH]1`: the “hERG current change (%, negative = inhibition) at 10uM” value is recorded as -22.3%.
To `Cc1cc(C(=O)Nc2ccc3c(c2)OCCO3)c(C)o1` belongs 4.25%; to `CC(OC(=O)CCc1nc2ccccc2[nH]c1=O)c1ccccc1` (stereo not shown), -5.1%; to `Nc1nc(CN2CCCCCC2)nc(Nc2ccc(F)cc2)n1`, -70.8%.
In the case of `CCN(Cc1ccccc1OC)CC1CCCN(CCc2cccc(OC)c2)C1` (stereo not shown), the “hERG current change (%, negative = inhibition) at 10uM” value is listed as -43.6%.
With `COc1ccc(/C=N\NC(=O)c2ccccc2F)cc1COc1ccc(F)cc1F` the figure was 11.7%; with `Cc1onc(-c2ccccc2)c1C(=O)Nc1sc2c(c1C#N)CCC2`, 1.63%.
For `CC(C)NCC(O)COc1ccc(Br)cc1.Cl` (stereo not shown), the “hERG current change (%, negative = inhibition) at 10uM” value amounted to -30.3%.
For `O=C(NCCc1c[nH]c2ccccc12)/C(=C/c1cccnc1)NC(=O)c1ccco1`, the “hERG current change (%, negative = inhibition) at 10uM” value is reported as -64.7%.
With `CC(OC(=O)CCCOc1ccccc1)C(=O)NC(N)=O` (stereo not shown) the figure was 9%; with `Fc1ccc(NC(=S)NC2CC3CCCC(C2)N3Cc2cccs2)cc1` (stereo not shown), -59.5%.
Consider `CCC(C)(C)c1ccc(OCCCC[n+]2ccccc2)c(C(C)(C)CC)c1.[Br-]`, for which the “hERG current change (%, negative = inhibition) at 10uM” value is listed as -67.2%.
With `O=C(Cc1ccc(Br)cc1)N1CCN(C(=O)c2ccco2)CC1` the figure was -32.3%; with `CCN(CC(=O)NCc1ccc(Cl)cc1)C(=O)COc1cccc(Cl)c1`, -73.5%.
On to `O=C(CCC(=O)c1ccc(F)cc1)OCc1nnc(-c2ccc([N+](=O)[O-])cc2)o1`, for which the “hERG current change (%, negative = inhibition) at 10uM” value is -47%.
With `NC(=O)CSc1nc2c(sc3ccccc32)c(=O)n1CCCC(=O)NCC1CCCO1` (stereo not shown) the figure was -16.8%; with `O=C1[C@@H]2CSCN2C(=O)CN1CCc1cccc(F)c1`, -20.9%.
For the compound `COc1ccc(CNC(=O)c2cccc3c2C(=O)N(CC2CCCO2)C3)cc1` (stereo not shown), the “hERG current change (%, negative = inhibition) at 10uM” value worked out at -34.5%.
With `CC(C)N(CCNCC(O)COc1ccc(C(C)(C)c2ccccc2)cc1)C(C)C.O=C(O)C(=O)O` (stereo not shown) the figure was -79%.
Regarding `c1ccc(C2(c3ccccc3)OCC(Cn3cncn3)O2)cc1` (stereo not shown), the “hERG current change (%, negative = inhibition) at 10uM” value stood at -0.819%.
On to `CC(=O)N1CCCN(Cc2cn(-c3cccc(C)c3)nc2-c2cccc(F)c2)CC1`, for which the “hERG current change (%, negative = inhibition) at 10uM” value is -16.9%.
Regarding `COc1ccc(NC(C)=O)cc1NC(=O)CN1CCN(S(=O)(=O)c2ccc(C(C)C)cc2)CC1`, the “hERG current change (%, negative = inhibition) at 10uM” value is -9.86%.
With `Cc1ccc(S(=O)(=O)/C(C#N)=C/c2c(N3CCCCC3)nc3ccccn3c2=O)cc1` the figure was -29.9%.
As for `CC1(C)Cc2nc3oc4c(N(CCO)Cc5ccccc5)ncnc4c3cc2CO1`, the “hERG current change (%, negative = inhibition) at 10uM” value is listed as -65.6%.
Consider `COc1cccc(CNC(=O)CCC2CCCN(Cc3ccc(OC(F)F)cc3)C2)c1` (stereo not shown), for which the “hERG current change (%, negative = inhibition) at 10uM” value is -76.6%.
With `Cc1oc2c(c(=O)c1C)C(=O)CC(c1ccccc1)C2` (stereo not shown) the figure was -23.7%.
As to `COc1ccc(-c2nc(CS(=O)CC(=O)NC(C)CCc3ccccc3)c(C)o2)cc1OC` (stereo not shown), the “hERG current change (%, negative = inhibition) at 10uM” value stood at -16.8%.
With `COc1cc2c(cc1NC(=O)CSc1nnc(COc3ccc(Cl)cc3)n1C)oc1ccccc12` the figure was 6.05%; with `CCCCCCCNC(=O)CN1C(=O)CSc2ccc(S(=O)(=O)N3CCOCC3)cc21`, -17.7%; with `Cc1c(Cl)cccc1NC(=O)CSc1nc(=O)n(CCCN2CCOCC2)c2c1CCC2`, -47.1%.
Consider `CC1CCN(C(=S)c2cn(Cc3ccc(F)cc3)c3ccccc23)CC1`, for which the “hERG current change (%, negative = inhibition) at 10uM” value was -1.82%.
As for `Cc1c(Cl)c([N+](=O)[O-])nn1CCCC(=O)O`, the “hERG current change (%, negative = inhibition) at 10uM” value is reported as 9.17%.
To `Cc1nc2nc(COc3ccccc3)[nH]n2c(=O)c1Cc1ccccc1` belongs 0.308%.
For the compound `COC(=O)c1ccc(CSc2nc3c(cnn3-c3ccc(F)cc3)c(=O)[nH]2)o1`, the “hERG current change (%, negative = inhibition) at 10uM” value was 13.1%.
Take `Cc1ccc(-c2nc(CN3CCCCC3c3cccc(F)c3)c(C)o2)o1` (stereo not shown): the “hERG current change (%, negative = inhibition) at 10uM” value is 44.7%.
For the compound `O=C(CSc1nnc(CNC(=O)c2cccs2)o1)NC1CCCCC1`, the “hERG current change (%, negative = inhibition) at 10uM” value is given as -24%.
To `O=C(c1cc(C2CC2)nc2ccccc12)N1N=C(C(F)F)CC1(O)C(F)F` (stereo not shown) belongs -18.3%.
To `CCOc1ccc(CNCCc2ccc(S(N)(=O)=O)cc2)cc1.Cl` belongs -70.1%.
To `Cc1sc2ncnc(N3CCC(C(=O)NCC(=O)Nc4ccc(F)c(F)c4)CC3)c2c1C` belongs -67.2%; to `C#CCSc1nc(-c2ccccc2)cc(C(F)(F)F)c1C#N`, 7.12%.
For `CN(C)C(=O)COC(=O)c1ccccc1OCC(=O)Nc1ccc(SC(F)F)cc1`, the “hERG current change (%, negative = inhibition) at 10uM” value is on record as -51.8%.
With `COc1ccccc1N(C(=O)c1ccco1)C(C(=O)NC1CCCC1)c1cccnc1` (stereo not shown), the “hERG current change (%, negative = inhibition) at 10uM” value came out at -0.441%.
To `Cc1ccc(NC(=O)Nn2cnnc2)c(C)c1` belongs 1.62%.
As for `O=C(NCCCN1CCOCC1)c1onc(CSc2ccccc2)c1C(=O)NCCCN1CCOCC1`, the “hERG current change (%, negative = inhibition) at 10uM” value is reported as 4.97%.
To `O=C(OCCN1CCCCC1)c1ccc(O)cc1` belongs -35.4%.
